A selection: hits, their analogues and other compounds. The true share with any hit is near 18%.
CtBP-E1A blk: qHTS Assay for Inhibitors of the CtBP/E1A Interaction. CtBP / adenovirus E1A interaction (AlphaScreen). AlphaScreen GST-E1A/His-CtBP binding, 1536-well; stronger effect = lower value. activity change, % (no concentration beside the values). 0.49% of 340,000 active. AID 651724, 2012; in the data active = activity change below about -65%; inconclusive = mostly about -30% to -63%
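In 5 uL wells, 23 nL compound meets equimolar GST-E1A and His-CtBP (5X stock 125 nM each) for 2 h, 37 °C. Beads (5X, 50 ug/mL) then 1 h, 37 °C, dark.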
Six1-Eya2 blk: qHTS Assay for Inhibitors of the Six1/Eya2 Interaction | Homeobox protein SIX1 (Homo sapiens) + Protein phosphatase EYA2 (Homo sapiens), … | AlphaScreen GST-Six1/His-Eya2 binding, biochemical; stronger effect = lower value | activity change, % (test concentration not listed) | 0.56% of 360,000 active; in the data active = activity change below about -65%; inconclusive = mostly about -30% to -63%
Target sequence (O00167 whole entry, looked up): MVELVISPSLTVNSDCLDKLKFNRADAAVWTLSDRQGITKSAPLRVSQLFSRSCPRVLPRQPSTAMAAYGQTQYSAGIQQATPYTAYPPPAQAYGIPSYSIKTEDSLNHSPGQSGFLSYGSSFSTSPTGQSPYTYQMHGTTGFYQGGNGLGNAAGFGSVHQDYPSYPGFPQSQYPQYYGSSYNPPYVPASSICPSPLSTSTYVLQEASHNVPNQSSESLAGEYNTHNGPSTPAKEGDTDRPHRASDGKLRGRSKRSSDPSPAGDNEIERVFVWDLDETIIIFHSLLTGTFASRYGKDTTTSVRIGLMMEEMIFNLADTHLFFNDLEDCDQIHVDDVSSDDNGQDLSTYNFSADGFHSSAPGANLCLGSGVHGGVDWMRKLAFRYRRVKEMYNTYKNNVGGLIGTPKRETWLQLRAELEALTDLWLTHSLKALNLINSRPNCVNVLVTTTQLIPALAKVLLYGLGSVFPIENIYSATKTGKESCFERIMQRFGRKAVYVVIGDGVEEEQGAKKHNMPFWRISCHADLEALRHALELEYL
Target sequence (Q15475 whole entry, looked up): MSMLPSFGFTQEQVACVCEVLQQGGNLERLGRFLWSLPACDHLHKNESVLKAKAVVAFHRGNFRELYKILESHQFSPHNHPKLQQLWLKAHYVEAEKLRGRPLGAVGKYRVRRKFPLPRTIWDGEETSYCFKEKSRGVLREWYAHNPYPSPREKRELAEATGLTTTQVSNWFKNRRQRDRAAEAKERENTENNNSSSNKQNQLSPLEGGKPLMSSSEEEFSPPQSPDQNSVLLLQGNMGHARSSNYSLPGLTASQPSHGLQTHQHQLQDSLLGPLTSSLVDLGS
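AlphaScreen with GST-Six1 and His-Eya2 (5X mix: 250 nM and 500 nM), glutathione donor and nickel acceptor beads; buffer 50 mM Tris pH 8.0, 300 mM NaCl, 1 mM TCEP; 1 h at 37 C in the dark.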
IL-1B inflam inh: qHTS for Inhibitors of Inflammasome Signaling: IL-1-beta AlphaLISA Primary Screen; AID 743279, 2014; activity change, % at 57.5 µM; 4.7% of 360,000 active; THP-1 LPS/ATP IL-1B secretion, AlphaLISA, 16 h; stronger effect = lower value; in the data active = activity change below about -50%; inconclusive = mostly about -30% to -49%
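Secreted IL-1B measured by AlphaLISA bead assay after 16 h compound exposure of THP-1 cells; compounds (final up to 57.5 uM) added 1 h before LPS (250 ng/mL) and ATP (1.25 mM) stimulation; lower signal means less secretion.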
TDP1 cell CPT: qHTS for Inhibitors of human tyrosyl-DNA phosphodiesterase 1 (TDP1): qHTS in cells in presence of CPT | chicken DT40 Tdp1-/-;hTDP1 cells + 20 nM CPT, ATP luminescence, 48 h | Potency, µM (highest dose often 46.2 µM), inactives show at the top dose activity change, negative = growth inhibition, usual class: inhibitors | 12% of 420,000 active | AID 686979, 2013; also: potency is read from the fitted curve at half-maximal effect; nearly all actives have a fitted effect of over 55% in size
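Chicken DT40 Tdp1-/- cells complemented with human TDP1, 400 cells/well, exposed to compounds plus 20 nM camptothecin for at least 48 h at 37 C; viability read as ATP content by CellTiter-Glo luminescence.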
TDP1 block: qHTS Assay for Inhibitors of Tyrosyl-DNA Phosphodiesterase (TDP1) | 0.28% of 350,000 active | Tyrosyl-DNA phosphodiesterase 1 (Homo sapiens), Q9NUW8 | recombinant TDP1, AlphaScreen DNA substrate cleavage | AID 485290, 2010 | Potency, µM (doses to about 130 µM), inactives show at the highest dose activity change, negative = inhibition, actives largely listed as inhibitors; also: potency is read from the fitted curve at half-maximal effect; nearly all actives have a fitted effect of over 40% in size
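E. coli-derived human Tdp1, 1 nM final. Cpd preinc 15 min RT; substrate 15 nM final, 5 min RT; AS bead mix 10 ug/ml final, 10 min RT. Signal loss = tyrosine-FITC cleavage. No-enzyme wells = max signal.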
TDP1 cell noCPT: qHTS for Inhibitors of human tyrosyl-DNA phosphodiesterase 1 (TDP1): qHTS in cells in absence of CPT | DT40 Tdp1-/- hTDP1 cells, no CPT, ATP luminescence, 48 h | Potency, µM (titrated, usually from 46.2 µM), inactives show at the highest dose activity change, negative = growth inhibition, usual class: inhibitors | 15% of 420,000 active | AID 686978, 2013; also: potency is read from the fitted curve at half-maximal effect; nearly all actives have a fitted effect of over 55% in size
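No-CPT arm: Tdp1-/-;hTDP1 DT40 cells (400/well) plus compounds, incubated ≥48 hr at 37 °C. Readout CellTiter-Glo luminescence.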
Starred values were filed as active, the others as inactive; ? = inconclusive; / = no result shown; ! = not active in a repeat; [ ] = another dose, or the depositor's remark. Unless noted, calls follow the shape of the dose curve; as a rule, active = well fitted curve in the direction sought with a large enough effect; inconclusive = small, poorly fitted or top-dose-only effect, or another doubt; inactive = no such curve, though single readings can be large; an effect the other way counts as inactive or inconclusive. % is scaled to controls: 0 for no effect and ±100 for the full control effect.

SMILES	CtBP-E1A blk	Six1-Eya2 blk	IL-1B inflam inh	TDP1 cell CPT	TDP1 block	TDP1 cell noCPT
CCOC(=O)c1cnc(SCc2ccc(C)cc2)nc1N	23	24	-12	-14%	-2%	-9%
COc1ccc(/C=N\NC(=O)c2ccccc2OC)cc1COc1ccccc1C	-1	1	-19	16µM*	3%[56.1 µM]	?
Cc1ccc(S(=O)(=O)NCc2ccccc2NS(=O)(=O)c2ccc(C)cc2)cc1	-9	-17	8	?	/	?
Cc1nn(-c2ccccc2)c(C)c1NC(=O)COc1ccc(F)cc1Cl	-7	-18	-4	23µM*	2%	21µM*
Cc1ccc(-n2ncc(C(=O)NCc3cccs3)c2C2CCN(C(=O)OC(C)(C)C)CC2)cc1	/	/	/	23µM*	4%	?
COc1ccc(NCc2nnc(SCC(=O)NCc3ccco3)n2-c2ccccc2OC)cc1	-1	-6	10	-12%	-1%[56.1 µM]	-18%
CCC(=O)N1CCN(c2cc(N3CCCC3)c(F)cc2[N+](=O)[O-])CC1	/	-18	?	-17%	/	8%
O=C(COc1ccc(Cl)cc1)NCCNC(=O)c1cnccn1	4	17	6	14%	/	1%
O=C(Nc1cccc(-n2cnnn2)c1)c1cccc(Cl)c1	/	-2	-20	?	2%	?
O=C(c1ccco1)N1N=C(c2cccs2)CC1c1ccccc1O (stereo not drawn)	-1	-2	-12	18µM*	-5%	21µM*
O=C(Nc1ccccc1N1CCOCC1)c1cc(-c2ccncc2)nc2ccccc12	2	-5	-7	12µM*	3%	12µM*
O=C(Cn1c2[n+](c3ccc(C(F)(F)F)cc31)CCCCC2)c1ccc2c(c1)OCCO2	/	-9	-11	?	0%	21µM*
CCOc1ccc(-c2ccc3nnc(SCC(=O)NCC4CCCO4)n3n2)cc1 (stereo not drawn)	3	2	-5	-11%	/	-1%
O=C(Cc1ccccc1)NCCSC1CCCCC1	/	3	32	-1%	4%	?
O=C(/C=C/c1ccco1)NC(=S)Nc1ccc(Cl)cn1	-5	-4	42	-25%	-7%	-2%
O=C(Nc1ccc(OC(F)(F)F)cc1)c1ccc2nccnc2c1	-13	-6	4	-96%	3%	?
CC(=O)Nc1ccc(-c2csc(NC(=O)c3ccc(C)o3)n2)cc1	-3	-14	?	13µM*	5%	9.2µM*
CC[C@@H]1C=C(C(=O)O)[C@H](c2cccc(C)c2)N1S(=O)(=O)c1ccc(C)cc1	-24	3	32	-2%	0%	16%
Cc1nc2ccc(NC(=O)Nc3ccnc4cccnc34)cc2o1	/	/	/	?	14%[56.1 µM]	21µM*
Nc1cccc2cccnc12	/	/	/	1.8µM*	/	5.6µM*
CCOC(=O)Cn1c(=O)c2c(nc3n2CCN3c2ccc(CC)cc2)n(C)c1=O	/	/	/	-1%	-3%	-19%
O=C(c1ccc2c(c1)N(Cc1ccc(Cl)cc1)C(=O)c1ccccc1S2(=O)=O)N1CCC(Cc2ccccc2)CC1	/	/	/	10µM*	5%	18µM*
COc1ccc(OC)c(CCNC(=O)c2ccc3[nH]c(C)c(C)c3c2)c1	/	/	/	?	13%	21µM*
COc1ccc(O)c(/C=c2/sc3nc4cc(C)c(C)cc4n3c2=O)c1	5	0	15	16µM*	3%	16µM*
CC1CC2(CCCCC2)Nc2c1ccc1ccccc21 (stereo not drawn)	-1	7	29	?	6%	10µM*
SMILES	CtBP-E1A blk	Six1-Eya2 blk	IL-1B inflam inh	TDP1 cell CPT	TDP1 block	TDP1 cell noCPT
O=C(Nc1nnc(-c2cccs2)o1)c1cccc(C(F)(F)F)c1	-12	-7	73	5.2µM*	13%	5.2µM*
O=C(/C=C/c1ccccc1Cl)N(Cc1ccccc1)C1CCS(=O)(=O)C1 (stereo not drawn)	-1	6	?	?	2%	?
O=C(c1cccc(Cl)c1)N1CCC(=O)N(C(COCc2cccc(Cl)c2)Cc2ccccc2)CC1 (stereo not drawn)	0	-3	?	?	1%	?
COC(=O)c1cnc(Oc2c(Cl)cc(N)cc2Cl)cc1C(F)(F)F	10	2	/	?	/	15µM*
CC1(Cc2ccc(F)cc2)C(=O)Nc2c(Cl)ccc(Cl)c21 (stereo not drawn)	1	0	-59*	?	/	?
COc1ccc(NC(=O)COc2ccc(/C=C/c3cc[n+](C)cc3)cc2OC)cc1	2	-1	-54*	?	/	23µM*
Cc1c(CCOC(=O)c2ccccc2)sc[n+]1CC(=O)c1ccc(Br)cc1	-12	-1	-65*	?	12%[0.0935 µM]	?
CCc1ccc(N2C(=O)c3sc4nnc(-c5ccccc5)c(=O)n4c3C2=O)cc1	?	?	38	12µM*	6%	13µM*
COc1ccc(-n2nc3c(N4CCC(C(=O)NCc5cccc(F)c5)CC4)nnc(C)c3c2C)cc1	/	/	/	9.2µM*	-14%	10µM*

High-throughput results from PubChem.
